DAX1 inh-1: DAX1 (NR0B1) inhibition, primary screen; inhibition, % at 6.8 µM; hit rate 1.1% among 370,000; HEK293T StAR-luciferase reporter, SF-1/DAX-1 repression relief;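 active means inhibition above the mean over all tested compounds plus 3 SD, cut at about 3.6% in these data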;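 further: 0% = DAX-1 cells with DMSO and 100% = cells lacking DAX-1 with DMSO; higher inhibition means more luminescence from relief of DAX-1 repression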
ssDAF12 agonist: activates DAF-12 receptor from parasite S. stercoralis; HEK293 ssDAF-12/GRIP1 lit1-tk-luc reporter, luminescence; % of 3 µM dafachronic acid response; activation, % at 6.8 µM; hit rate 1% among 370,000; AID 652126;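 active means activation above the mean over all tested compounds plus 3 SD, cut at about 0.9% in these data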;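 further: 0% = DMSO-only wells and 100% = 3 µM delta7-dafachronic acid wells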
hcDAF-12 act: activators of H. contortus DAF-12 nuclear receptor. HEK293 hcDAF-12 lit1-tk-luc reporter, luminescence; 0% DMSO, 100% Δ7-dafachronic acid. activation, % at 6.8 µM. hit rate 1.4% among 370,000;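 active means activation above the mean of all tested compounds plus 3 SD, cut at about 5.5% in these data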;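 further: 100% = response to 3 µM Δ7-dafachronic acid high control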
hgDAF12 agonist: activates the H. glycines DAF-12 receptor ligand-binding domain; AID 687014; hit rate 1.8% among 370,000; activation, % at 6.8 µM; HEK293 GAL4-hgDAF12 UAS-luciferase reporter, agonist luminescence; normalized to butyrate control;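 active means activation above a cutoff set at the mean of all screened compounds plus 3 SD, cut at about 10% in these data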;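 further: 0% = DMSO wells and 100% = sodium butyrate wells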
PolyA inh: inhibitors of polyadenylation in S. cerevisiae. hit rate 0.02% among 300,000. S. cerevisiae SKY197-pL101 polyadenylation reporter, beta-gal luminescence; efflux-impaired pdr1/pdr3 knockout yeast; score 100 = 6 SD above DMSO. activity score, % at 12 µM;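 active means lowest replicate activity score at least 50, where 100 means six control SD above control mean; inconclusive means lowest score under 50 but half or more replicates reach 50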;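 further: yeast exposed to compound for 9 h at 30 °C; higher score means more reporter readthrough which indicates perturbed polyadenylation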
DAX1 inh-2: inhibitors of human orphan nuclear receptor DAX1 (NR0B1) | P51843 | HEK293 Gal4-DAX1 luciferase reporter, luminescence | inhibition, % at 6.75 µM | hit rate 0.99% among 340,000;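 active means inhibition above the mean over all tested compounds plus 3 SD, cut at about 4.2% in these data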;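 further: 0% = DAX1-transfected cells with DMSO and 100% = empty-vector control cells with DMSO; inhibition shows as a rise in luminescence from relieved DAX1 repression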
Target sequence (P51843 207-470 limits assumed): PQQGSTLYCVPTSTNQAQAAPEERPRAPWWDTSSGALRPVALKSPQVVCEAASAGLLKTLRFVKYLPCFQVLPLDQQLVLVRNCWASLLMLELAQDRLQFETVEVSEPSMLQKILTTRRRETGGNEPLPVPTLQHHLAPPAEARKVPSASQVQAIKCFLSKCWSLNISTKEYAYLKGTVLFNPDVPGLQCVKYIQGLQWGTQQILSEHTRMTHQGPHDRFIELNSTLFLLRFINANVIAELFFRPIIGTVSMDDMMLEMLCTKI
Active calls of the source: *; ? = inconclusive; / = no result given. Compounds with a hit are over-represented: about 4.1% of the library has one in this group of screens.

SMILES | DAX1 inh-1 | ssDAF12 agonist | hcDAF-12 act | hgDAF12 agonist | PolyA inh | DAX1 inh-2
COCCNC(=S)N1CCN(c2nc(-c3cccc(OC)c3)cs2)CC1 | -1 | -2 | -1 | 0 | -9 | 4.3*
COC(=O)N/N=C/c1cn(CC(C)COc2ccccc2)c2ccccc12 (stereo not drawn) | -2 | -2 | -5 | 0 | -26 | -3
CCC(CO)Nc1cccc2c1S(=O)(=O)N(Cc1cn(Cc3ccc(Cl)cc3)nn1)Cc1ccccc1O2 (stereo not drawn) | -1 | -2 | -3 | -1 | / | /
COC(=O)[C@]1(C#N)CC(=O)N(Cc2ccc(Cl)cc2)[C@@H]1c1ccc(OC)cc1 | 1 | -1 | -1 | 2 | / | /
Cc1ccsc1C(=O)OCC(=O)NC1CCCC1 | 2 | 0 | 5 | 5 | / | 2
CCOC(=O)C1CCN(C(=O)c2cc3c(ccc4ccccc43)o2)CC1 | 4.1* | -1 | 2 | 5 | -6 | 1
O=C(N/N=C/c1cccnc1)c1ccc2c(c1)OCCO2 | 1 | -1 | 2 | 11* | 7 | 1
O=C(c1cnn2c(C(F)F)cc(-c3ccccc3)nc12)N1CCSCC1 | 0 | -1 | 0 | 4 | -16 | 4.6*
C=CCN1C(=O)S/C(=C\c2ccc(N3CCOCC3)cc2C)C1=O | 1 | -1 | 1 | 6 | -15 | 4.2*
Cc1[nH]c2ccccc2c1CCN(Cc1cccs1)C(=O)Nc1cccc2c1OCO2 | 1 | 0 | 5 | 11* | / | /
Cc1ccc(NC(=O)CN(C)C(=O)/C=C/c2cccs2)cc1 | 0 | 1.3* | 2 | -2 | 27 | 0
COc1ccc(CNc2ncnc3sccc23)cc1OC | -1 | -1 | -4 | -3 | 12 | -2
O=C(OCc1cn(Cc2ccc(F)c(F)c2)nn1)N1CCOCC1 | 0 | -2 | 0 | -3 | / | /
C=CCn1c(SCC(=O)NCCc2ccccc2)nc2c([nH]c3ccccc32)c1=O | -2 | 1.0* | 5 | 2 | 4 | 1
CC1(c2nnnn2-c2ccc(F)cc2)CCCC(=O)N1CCc1c[nH]c2ccccc12 (stereo not drawn) | 1 | 0 | 0 | -2 | / | /
O=C(NCC(O)CN1CCOCC1)c1ccc([N+](=O)[O-])cc1 (stereo not drawn) | 0 | -1 | -2 | -3 | -5 | 6.2*
O=C(COC(=O)/C=C/c1ccccc1)Nc1ccc(Cl)cn1 | -1 | -1 | 1 | 1 | -11 | 2
O=C(NCCC(=O)N1CCC2(CC1)NCCc1[nH]cnc12)c1cccc(Br)c1 | 0 | 0 | 3 | 0 | -10 | 1
COc1ccc(-c2c(C)nc3c(-c4ccc(F)cc4)cnn3c2N)cc1 | 0 | 0 | 0 | 7 | -3 | 5.2*
C[C@H](CO)N1C[C@H](C)[C@@H](CN(C)Cc2cccc3c2OCCCO3)OCc2cnnn2CCCC1=O | -1 | -1 | -1 | -2 | / | 1
C=CCN=C1NC(c2ccccc2)C(C(=O)OC)=C(C)N1C (stereo not drawn) | 1 | -1 | 0 | 3 | / | /
CCOC(=O)Cc1nnc(NC(=O)COc2ccc(OC)cc2)s1 | 0 | -2 | 3 | -2 | 11 | 4.7*
COc1ccc(-c2cc(=O)oc3cc(OC(C)C(=O)NCc4ccccn4)ccc23)cc1 (stereo not drawn) | -1 | -1 | 3 | -6 | 5 | 3
C=CCN1C(=O)[C@@H](CC(=O)NCc2ccc(C)o2)[C@]2(C(=O)OCC)CCCCC/C=C/12 | 0 | -1 | 0 | 0 | / | /
O=c1[nH]c2ccccc2c2ccc(Cl)cc12 | 0 | 0 | 0 | 5 | / | 1
CN(CCOc1ccc(Br)cc1)CC(O)c1ccccc1 (stereo not drawn) | 0 | -1 | 0 | -1 | 4 | 1
COC(=O)c1cc(-c2cc(Cl)cc(Cl)c2)c(=O)n2c1CCC2 | -1 | -1 | 0 | -1 | / | /

High-throughput results from PubChem.
